Laboratory results published in PubChem BioAssay (NCI).
The panel holds about 83,000 compounds, 20% with a hit somewhere; the sample as a whole holds those more often.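 Plates (96-well) were seeded with cells, treated with compound at one concentration, and incubated for 48 hours before percent growth was determined.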 A number with no mark means an inactive call. The source made the active and inactive calls. The calls were made as follows: active = growth percent below 10; inactive = the rest.

Tests used:
Assay in all cases: NCI-60 one-dose screen, 48 h (100 = growth as untreated, 0 = no growth, -100 = all killed)
Conditions in all cases: 10 µM unless noted
SK-MEL-2 melanoma = system: SK-MEL-2 melanoma
EKVX NSCLC = system: EKVX NSCLC
SN12C renal = system: SN12C renal
UO-31 renal = system: UO-31 renal
TK-10 renal = system: TK-10 renal
ACHN renal = system: ACHN renal
CAKI-1 renal = system: CAKI-1 renal
A498 renal = system: A498 renal
MOLT-4 leukemia = system: MOLT-4 leukemia
SR leukemia = system: SR leukemia
RPMI-8226 leukemia = system: RPMI-8226 leukemia
OVCAR-5 ovarian = system: OVCAR-5 ovarian
OVCAR-4 ovarian = system: OVCAR-4 ovarian
SK-OV-3 ovarian = system: SK-OV-3 ovarian
IGROV1 ovarian = system: IGROV1 ovarian
OVCAR-3 ovarian = system: OVCAR-3 ovarian
HS 578T breast = system: HS 578T breast
NCI/ADR-RES ovarian = system: NCI/ADR-RES ovarian
OVCAR-8 ovarian = system: OVCAR-8 ovarian
CCRF-CEM leukemia = system: CCRF-CEM leukemia

SMILES	growth (SK-MEL-2 melanoma) [%]	growth (EKVX NSCLC) [%]	growth (SN12C renal) [%]	growth (UO-31 renal) [%]	growth (TK-10 renal) [%]	growth (ACHN renal)	growth (CAKI-1 renal)	growth (A498 renal) [%]	growth (MOLT-4 leukemia)	growth (SR leukemia)	growth (RPMI-8226 leukemia) [%]	growth (OVCAR-5 ovarian) [%]	growth (OVCAR-4 ovarian)	growth (SK-OV-3 ovarian) [%]	growth (IGROV1 ovarian)	growth (OVCAR-3 ovarian)	growth (HS 578T breast)	growth (NCI/ADR-RES ovarian)	growth (OVCAR-8 ovarian) [%]	growth (CCRF-CEM leukemia)
CCCCCCCCCc1ccc(OC(C)=O)cc1	101	108	99.6	95.9	96.3	109%	103%	70.1	108%	102%	91.8	105	107%	119	111%	108%	96.3%	119%		
CC(C)OCC(CCl)OC(=O)Nc1ccccc1 (stereo not drawn)	102	104	96.7	80.9	91.7	105%	98.2%	103	99.9%	117%	109	104	101%	97.6	105%	101%	114%	107%		
Cc1cc(CC(=O)NCCO)n(CCO)c(=O)c1	109	93.7	103	94.4	94.1	106%	101%	89.4				106	108%	104	108%	106%		106%	103	
O=C(O)c1c[nH]c2ccccc2c1=O	95.1	103	103	90.6	97.7	102%	100%	127	90%		97.8	93.9	93.4%	92.3	99.2%	107%		104%	108	
O=C(CCCl)OCCOc1ccccc1	104	109	104	88.5	100	106%	102%	89		94.5%	53.6	109	102%	100	104%	104%	98.8%	106%	102	
ClCc1cccc2c(CCl)cccc12	84.3	82.2	64.5	60.4	86.8	31.5%	15.2%	107			31	114	94.4%	83	54.9%	62.7%	98.8%	69.2%		29.8%
Cc1ccc(Cc2ccc(C)cc2)cc1	99.6	94.9	110	81.1	107	99.9%	99.8%	93.2	97.2%	102%	106	99.1	109%	97.2	103%	116%	105%	108%	102	
COC(=O)C1=C(C)C(=O)CC1	115	131	98.3	89	108	99.7%	116%	109				99.6	119%	112	112%	114%	104%	135%	109	99.6%
Nc1ccn(C2CC(N)C(CO)O2)c(=O)n1 (stereo not drawn)	122	100	67.4	72.6	99.4	20.1%	42.3%	100	31%	54.5%	31.5	108	86.7%	69.6	87.1%	115%	114%	46%	45.6	
C#CC(O)c1ccccc1 (stereo not drawn)	106	103	104	101	99.5	104%	103%	94.2	99.4%	106%	104	101	105%	103	108%	106%	107%	107%	103	
NC(=S)N/N=C/c1ccc(OC(=O)COc2ccc(Cl)cc2)cn1	62.8	93.6	28.2	24.9	74.9	12.5%	0.332% (active)	57.3			59.1	120	59.2%	82.1	46.5%	56.4%	114%	27.9%	23.9	18.6%
Oc1cc(O)c2c(c1)O[C@H](c1ccc(O)c(O)c1)[C@@H](O)C2	106	99.4	102	89.5	106	98%	99.4%	120				100		109	103%		117%	101%		94.4%
CC1CCC(C)(C)c2ccccc21 (stereo not drawn)	106	96.3	99.5	91.5	104	98.4%	96.5%		116%	107%	117	92.4	98.2%	101	98.4%	114%	105%	101%	105	
C(=C\c1ccncc1)/c1ccncc1	88.2	105	101	84.7	102	98.9%	129%					114	92.4%	120		169%	114%	98%	121	101%
CCCCOC(=O)c1ccccc1O	161	106	107	99.2	115	104%	107%		117%	154%	16.5	101	105%	110	118%	124%		110%	107	-71.6% (active)
COc1cccc2c1Cc1ccccc1-2	110	102	108	88.6	134	114%	98.3%		113%	121%		107	98.9%	115	115%	112%	103%	98.6%	112	104%
CSCCC(NC(=O)C(Cl)Cl)C(=O)O (stereo not drawn)	102	90.2	97.5	96.3	94.1	101%		108	90.5%	91.5%	101	94.7	115%	85.6	105%	106%		106%	96.7	97.7%
CCCCOC(=O)c1ccc(NC(=O)CCl)cc1	62.3	86	18.3	57.9	92	-17.1% (active)		99.2	0.49% (active)	-30.8% (active)	19.5	101	-53% (active)	105	-49.5% (active)	-83.5% (active)	79.9%	65.2%	42.2	-15% (active)
CCOC(=O)N[C@H]1CCc2cc(OC)c(OC)c(OC)c2-c2ccc(SC)c(=O)cc21	32.2	31.6	26.8	47	43.7	28.3%	19.7%		9.15% (active)	3.83% (active)		23.3	53.4%	28.7	21.7%	-9.45% (active)	9.15% (active)	0.533% (active)	20.8	21.9%
